Laboratory results as given in PubChem BioAssay AID504833 (Johns Hopkins Ion Channel Center, 2011).
The campaign covered roughly 2,500 compounds. About 2,200 (88%) were called active.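 Rule for the calls: active = primary screen active, with duplicate mean activation above negative control mean plus 3 SD (cut at about 11% in these data); inactive = the rest.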 So high a share suggests a set chosen from earlier hits. A selection follows.

target: High affinity choline transporter 1 (Homo sapiens) (UniProt Q9GZV3); assay: CHT activators, confirmation, cell-based, membrane potential dye, duplicate (AID 504833); conditions: CHT-expressing cells, membrane potential dye fluorescence (FDSS); at 10 µM; active compounds read high; % of choline EC20–EC90 response window; HEK293 expressing CHT LV-AA mutant; choline added at its EC20
Sequence (Q9GZV3 whole entry, looked up): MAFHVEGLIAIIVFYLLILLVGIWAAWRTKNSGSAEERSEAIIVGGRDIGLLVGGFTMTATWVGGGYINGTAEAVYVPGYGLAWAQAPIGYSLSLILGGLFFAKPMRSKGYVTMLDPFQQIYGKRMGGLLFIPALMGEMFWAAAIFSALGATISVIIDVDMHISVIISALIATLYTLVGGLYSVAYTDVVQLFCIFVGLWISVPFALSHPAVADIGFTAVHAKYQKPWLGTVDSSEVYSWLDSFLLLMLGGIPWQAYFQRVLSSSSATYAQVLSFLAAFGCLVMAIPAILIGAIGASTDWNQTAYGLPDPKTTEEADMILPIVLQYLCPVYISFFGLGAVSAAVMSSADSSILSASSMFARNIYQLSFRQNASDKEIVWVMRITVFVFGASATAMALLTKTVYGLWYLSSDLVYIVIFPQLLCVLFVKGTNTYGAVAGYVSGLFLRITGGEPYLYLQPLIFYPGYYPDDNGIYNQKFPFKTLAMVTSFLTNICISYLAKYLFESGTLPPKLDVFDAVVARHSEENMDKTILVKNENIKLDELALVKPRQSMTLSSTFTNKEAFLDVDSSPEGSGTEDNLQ

| SMILES | activation |
| --- | --- |
| CN1CCN(c2cc(N3CCNCC3)ccc2[N+](=O)[O-])CC1 | 80.3% (active) |
| Cc1nc2ccc(N3CCN(C)CC3)cc2nc1C | 20.3% (active) |
| CC[N+](CC)(CC)CCCCCCCCCC[N+](CC)(CC)CC | 41% (active) |
| CCN1CCN(c2ccc([N+](=O)[O-])cc2C#N)CC1 | 43.4% (active) |
| CCOc1ccc(-c2cc(C)[n+](CCN(CC)CC)c(-c3ccc(OCC)cc3)c2)cc1 | 34.4% (active) |
| CCCCCn1c(=O)c(C(=O)Nc2c(C)n(C)n(-c3ccccc3)c2=O)c(O)c2ccccc21 | 6.79% (inactive) |
